Measurements: the OligoGym collection
Also: reference of the scale not given here.

These sequences were tested against LHFPL3 (assay: pooled miR-30 sensor sort-seq; sequence = guide strand). Details: shRNA.
TTAGCTTGTGTTCATTCTCAGG was tested, and the sensor-assay potency score (higher = more potent) was -1.28. In the case of TTTACTTCATCTGAGTCCCAGC, the sensor-assay potency score (higher = more potent) is reported as -0.606. Sequence TAATCCATGATCACATCTCTTT has a sensor-assay potency score (higher = more potent) of -0.691. TACATGTTAACTCTAGAGCATT showed a sensor-assay potency score (higher = more potent) of -1.25. Sequence ATATCTTGTACACAGTGGCCGT has a sensor-assay potency score (higher = more potent) of -1.29. Work on TTAAACAGAACACAGACTTGGT yielded a sensor-assay potency score (higher = more potent) of 0.0174. For TTTTACTTCATCTGAGTCCCAG, the sensor-assay potency score (higher = more potent) was 0.0126. TATCTTGTACACAGTGGCCGTG was tested, and the sensor-assay potency score (higher = more potent) was -0.302. Work on TAAAATAGGAATGTGGTCCTAA yielded a sensor-assay potency score (higher = more potent) of 0.497. For TACTTGTCTGTCTTTTCTCCAC, the sensor-assay potency score (higher = more potent) was -0.0892. With TTAGTTGTTAACTACTTCCAGA the sensor-assay potency score (higher = more potent) was -0.755. With TAGCCTATAATATTACACGTGA the sensor-assay potency score (higher = more potent) was -0.577.

These sequences were tested against LHFPL4 in the same assay as above. Details: shRNA.
With AAAATCTTTGTTCTCCGGCTTG the sensor-assay potency score (higher = more potent) was -0.289. AAGAGCTGCATCCAGGCGCAGA showed a sensor-assay potency score (higher = more potent) of -1.19. Sequence ATCTTGTAGACCGTAGCCGTGT has a sensor-assay potency score (higher = more potent) of -0.823. Work on TAGACCGTAGCCGTGTTGCAGA yielded a sensor-assay potency score (higher = more potent) of -0.559. In the case of AAGTCGGTGAAGGAGCCCCGGC, the sensor-assay potency score (higher = more potent) is reported as -1.53. AAATCTTTGTTCTCCGGCTTGA showed a sensor-assay potency score (higher = more potent) of -0.165. TAGTGCTCGTGGTAGAGCTTGG showed a sensor-assay potency score (higher = more potent) of -0.315. Sequence TCCGCATGTAGTGCTCGTGGTA has a sensor-assay potency score (higher = more potent) of -1.39.
